A word on the inhibition: it is the change of the read-out against control, counted positive when it falls.

Chain of PEG-3 (Q6IN02 whole entry, looked up): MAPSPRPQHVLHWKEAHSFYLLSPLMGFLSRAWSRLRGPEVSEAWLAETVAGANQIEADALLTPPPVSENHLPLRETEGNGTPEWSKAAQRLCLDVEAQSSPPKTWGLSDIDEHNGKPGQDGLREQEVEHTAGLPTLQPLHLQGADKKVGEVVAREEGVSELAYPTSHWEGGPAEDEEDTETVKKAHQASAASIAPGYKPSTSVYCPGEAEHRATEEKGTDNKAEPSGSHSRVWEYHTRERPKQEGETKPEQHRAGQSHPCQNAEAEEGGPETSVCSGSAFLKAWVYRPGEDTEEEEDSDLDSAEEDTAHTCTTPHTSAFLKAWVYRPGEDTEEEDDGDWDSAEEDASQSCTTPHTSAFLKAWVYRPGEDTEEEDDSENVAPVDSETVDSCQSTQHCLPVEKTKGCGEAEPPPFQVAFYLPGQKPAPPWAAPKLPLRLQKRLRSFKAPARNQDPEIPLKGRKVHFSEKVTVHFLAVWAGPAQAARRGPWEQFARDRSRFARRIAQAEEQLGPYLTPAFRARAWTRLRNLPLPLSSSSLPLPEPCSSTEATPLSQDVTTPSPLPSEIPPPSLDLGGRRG

This test has as its target PEG-3 (UniProt Q6IN02). Nature of the test: inhibition of PEG-3 promoter-driven reporter – cell-based, HeLa, luciferase, CREF/GAPDH counter-screen panel, dose response (AID 624167). Conditions: CREF/GAPDH counter-screens; HeLa PEG-Prom luciferase reporter, overnight, run 1, dose range 1, at 100 µM (top of the series) unless noted. (The purpose of a counterscreen is to sort out artefacts and off-target activity.)
With `Cc1ccc2cccc(OCC(=O)Nc3cccc(S(=O)(=O)N4CCCC4)c3)c2n1`, the inhibition stood at 94.5%.

Consider `COc1cc(C=NO)nc(-c2ccccn2)c1`, for which the inhibition is 71.9%.

With `CC1(C)C(=O)C=CC(=O)C(C)(C)C(=O)C=CC(=O)C(C)(C)C2=CC=C(O2)C(C)(C)C(=O)C=CC1=O`, the inhibition came to 102%.

On to `COc1cccc(NC(=O)Nc2cccc(C(=O)O)c2)c1`, for which the inhibition was found to be 87%.

As for `CN(C)CCNC(=O)c1sc2nc(-c3ccccc3)cc(C(F)(F)F)c2c1N`, the inhibition amounted to 102%.

With `Cc1ccc(N2CC(C(=O)Nc3nccs3)CC2=O)cc1Cl` (stereo not given), the inhibition is 99.5%.

With `COc1ccc(CC(N)c2csc(NC(=O)Nc3ccccc3C(C)(C)C)n2)cc1` (stereo not given), the inhibition was 102%.

In the case of `CN(CC(=O)Nc1ccc(Cl)c(C(F)(F)F)c1)C(=O)c1cc(-c2ccncc2)nc2ccccc12`, the inhibition worked out at 102%.

With `CCN1CCN(CCNC(=O)c2ccc(/C=C3\Sc4ccccc4N(Cc4ccccc4F)C3=O)cc2)CC1`, the inhibition is 102%.

Turning to `CN1CCN(CCNC(=O)c2ccc3nc(-c4ccc(F)cc4)c(-c4ccc(F)cc4)nc3c2)CC1`, the inhibition is 99.2%.

As to `COc1ccc(-c2cc(C(=O)N(C)Cc3cccc(OC)c3OC)c3ccccc3n2)cc1OC`, the inhibition turned out to be 72.4%.

As to `Cn1cc(CN2CCCC(C(=O)Nc3ccc(-c4cccc(F)c4)cc3)C2)cn1` (stereo not given), the inhibition came out at 101%.

Consider `CC(=O)Nc1cccc(-c2ccnc3c2CC(C)(C(=O)Nc2cccc(OC(F)(F)F)c2)O3)c1` (stereo not given), for which the inhibition worked out at 68.6%.

On to `O=[N+]([O-])c1ccc(-c2nc(Nc3cccc(O)c3)c3ccccc3n2)cc1`, for which the inhibition was found to be 99.4%.

With `COc1ccc2c(c1)[nH]c1c(=O)n(/N=C/C3C(C)C=C(C)CC3C)c(=O)[nH]c12` (stereo not given), the inhibition is -108%.

As for `COc1ccccc1CN(C)C(=O)c1cc(-c2cccs2)nc2ccccc12`, the inhibition amounted to 99%.

For the compound `CN(C)CCNc1ncnc2c1ncn2[C@H]1CN(Cc2ccc(-c3ccccc3)cc2)C[C@@H](CO)O1`, the inhibition was 100%.

As for `c1cc2c3c(cccc3c1)NC1(CCC3(CC1)Nc1cccc4cccc(c14)N3)N2`, the inhibition turned out to be 97.7%.

Take `CCOC(=O)c1cnc2c(cnn2C)c1NCCCN(C)C`: the inhibition is 80.7%.

Consider `O=S(=O)(c1cccs1)N1CCN(c2ccnc3cc(Cl)ccc23)CC1`, for which the inhibition amounted to 83.3%.

On to `CCCCCCCCCC[N+](C)(C)CC/C=C1/c2ccccc2Sc2ccc(Cl)cc21`, for which the inhibition came out at 99.8%.

For `Cc1ccc(C(=O)N/C(=C\c2ccc(-c3cccc([N+](=O)[O-])c3)o2)C(=O)NCCCN(C)C)cc1`, the inhibition was found to be 102%.

Take `NC(=O)c1nsc(C(=O)N(c2ccccc2F)C(C(=O)NCc2ccccc2)c2ccc(O)cc2)c1N` (stereo not given): the inhibition is 98.6%.

In the case of `CCOc1cc(CNCCO)cc(Br)c1OCc1ccccc1Cl`, the inhibition turned out to be 100%.

`COc1ccc(CN2CCN(C(=O)c3cc(-c4cccnc4)nc4ccc(Cl)cc34)CC2)c(OC)c1OC`: the inhibition was found to be 74.9%.

In the case of `c1ccc(-c2cc(-c3nc4ccccc4[nH]3)c3ccccc3n2)cc1`, the inhibition was 86.8%.

For `O=c1c2c3c(sc2nc(N2CCNCC2)n1CCc1ccccc1)CCCCC3`, the inhibition was found to be 102%.

Turning to `Nc1c(C(=O)Nc2cccc(C(=O)O)c2)sc2nc3c(cc12)CCCC3`, the inhibition was found to be 92.6%.

As for `CN1Cc2c(N3CCOCC3)nc3sc(C(=O)c4ccc(Br)cc4)c(N)c3c2CC1(C)C`, the inhibition worked out at 99%.

For `COc1ccc(-c2cc(C(=O)Nc3ccccc3N3CCOCC3)c3ccccc3n2)cc1OC`, the inhibition came out at 2.08%.

`c1ccc(C[C@H]2CNCCN2CCCCC2CCCCC2)cc1`: the inhibition came out at 102%.

In the case of `COc1ccc(-n2ncc3c(N(C)C4CCCCC4)ncnc32)cc1`, the inhibition is 96.6%.

With `Cc1ccc(-n2cc(CNCCCn3ccnc3C)c(-c3ccc(F)cc3)n2)cc1`, the inhibition is 99.8%.

Take `c1ccc(CCNc2nc(-c3ccncc3)nc3ccccc23)cc1`: the inhibition is 52.1%.

Regarding `COc1cccc(NC(=O)CN(C)C(=O)c2cccnc2Nc2cccc(C(F)(F)F)c2)c1`, the inhibition turned out to be 102%.

Regarding `CSc1ccc(CN(C)C(=O)C(Cc2ccccc2)NC(=O)c2ccccc2)cc1` (stereo not given), the inhibition came out at 101%.

Consider `C/C(=N\N=C(N)N)c1ccc(Cl)c(Cl)c1`, for which the inhibition came out at 102%.

`CCN1CCCC1CN(Cc1cc2ccc(C)cc2[nH]c1=O)C(=S)Nc1ccc(OC)cc1` (stereo not given): the inhibition came to 102%.

`Cc1c(C#N)c(N)nc2c3c(sc12)NC(=O)CC3c1ccc(Cl)cc1` (stereo not given): the inhibition stood at 98.7%.

As for `CCN(CC)CCN1CCN(c2cncc(-c3ccc4ccccc4c3)n2)CC1`, the inhibition was 98.9%.

(Values after PubChem BioAssay.)
